{
  "source": "PubChem BioAssay (NCI)",
  "note": "Compounds without any hit were thinned out: in the full panel of roughly 79,000, 15% have a hit. A number with no mark means an inactive call. Calls of active or inactive are those of the source. No stated cut-off is given here; in the data, active means growth inhibition above about 70%; inactive means the rest. Where a SMILES comes first, the peptide text is derived from it. Bridges are numbered along the chain shown (N, C = ends). Roman numbers before positions name the chains, in order. [ ]: non-standard residue; d: D form. The star is where a group is joined. Quinoxaline2carbonyl = O=C(c1cnc2ccccc2n1)*; NMeV = CN[CH](C(=O)O)C(C)C; NMeC = CN[CH](CS)C(=O)O",
  "data": [
    {"assay": "NCI Yeast Anticancer Drug Screen. Data for the rad50 strain (AID 155);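 further: 0% = growth of vehicle-only cultures of the same strain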", "settings": "S. cerevisiae rad50 strain growth inhibition; at 50.0 µM; stronger effect = higher value", "in_short": "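Relative growth inhibition (compound vs vehicle) was measured in yeast with a defined repair-gene alteration.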", "values": [
      {"smiles": "[N-]=[N+]=CC(=O)CCC(=O)C=[N+]=[N-]", "growth inhibition": "10.2%"},
      {"smiles": "CC(=O)CCC(=O)O.[Ni]", "growth inhibition": "-37.5%"},
      {"smiles": "CCN1/C(=C/C=C2\\CCC(/C=C/c3sc4ccc(Cl)cc4[n+]3CC)=C2N(c2ccccc2)c2ccccc2)Sc2ccc(Cl)cc21", "growth inhibition": "14.4%"},
      {"smiles": "Cn1cnc([N+](=O)[O-])c1[Se]c1nc(N)nc2nc[nH]c12", "growth inhibition": "-24.1%"},
      {"smiles": "CCC1(CCBr)C(=O)NC(=O)NC1=O", "growth inhibition": "-33.6%"},
      {"smiles": "O=C(CBr)OCCOC(=O)CBr", "growth inhibition": "0.55%"},
      {"smiles": "Cc1ncc([N+](=O)[O-])n1C(C)C(=O)Nc1ccc(N(CCCl)CCCl)cc1", "note": "(configuration not stated)", "growth inhibition": "-6.2%"},
      {"smiles": "O=S(=O)(Nc1ccc(-c2ccccc2)cc1)c1ccc([As](=O)(O)O)cc1", "growth inhibition": "38.6%"},
      {"smiles": "Cc1ccc([NH-])cc1.Cc1ccc([NH-])cc1.[Cl][Pt+2][Cl]", "growth inhibition": "-31.7%"},
      {"smiles": "[Se]=[Mo]=[Se]", "growth inhibition": "-10.2%"},
      {"smiles": "CN(C)C1(c2ccc3ccccc3c2)CSC1", "growth inhibition": "-0.4%"},
      {"smiles": "C=C[C](=C)[Pb]([CH2]C)([CH2]C)[CH2]C", "growth inhibition": "-7.3%"},
      {"smiles": "CC(=O)CC(C)=O.CC(=O)CC(C)=O.CC(=O)CC(C)=O.[La]", "growth inhibition": "27.8%"},
      {"smiles": "CCOc1ccc2ccccc2c1OP(=O)(OCC)OCC", "growth inhibition": "23.9%"},
      {"smiles": "CC12CCC3C4CCC(=O)C=C4CCC3C1CC1CC(=O)OC12", "note": "(configuration not stated)", "growth inhibition": "-4.15%"},
      {"smiles": "COc1ccc(S(=O)(=O)F)cc1NC(=O)c1ccc2ccccc2c1O", "growth inhibition": "6.4%"},
      {"smiles": "CC1NC(=O)C(NC(=O)c2cnc3ccccc3n2)COC(=O)C(C(C)C)N(C)C(=O)C2CSSCC(C(=O)N(C)C(C(C)C)C(=O)OCC(NC(=O)c3cnc4ccccc4n3)C(=O)NC(C)C(=O)N2C)N(C)C1=O", "note": "(configuration not stated) (I: Quinoxaline2carbonyl-SA[NMeC][NMeV] / II: Quinoxaline2carbonyl-SA[NMeC][NMeV]; ester I:1-II:C, I:C-II:1; disulfide I:3-II:3; configuration not given here)", "growth inhibition": "87.3% (active)"}
    ]}
  ]
}
